Each structure is given as a SMILES string. Records with an inconclusive call do not appear. The source made the active and inactive calls. Unless noted, calls follow the shape of the dose curve; as a rule, active = well fitted curve in the direction sought with a large enough effect in the repeat runs; inconclusive = weak or mixed curves; inactive = no such curve, though single readings can be large; an effect the other way counts as inactive or inconclusive.

A short description of assay [1]: Caspase-3/7 induction in HepG2 cells by small molecules, qHTS assay (AID 1346978). Also: nearly all actives have a fitted effect of over 15% in size. Put shortly: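 Wild-type HepG2 cells, 2,000/well, settled 5 hr at 37 C and 5% CO2, then compound-treated for 17 hr; caspase-3/7 activity read by luminescent Caspase-Glo 3/7 after 30 min at room temperature.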
The nature of assay [2]: Caspase-3/7 induction in CHO-K1 cells by small molecules, qHTS cell viability counter screen (AID 1346979). Also: nearly all actives have a fitted effect of over 35% in size. Put shortly:
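CHO-K1 wt, 1,500 cells/well; 5hr pre-incubation 37C/5% CO2; compound pin transfer (DMSO); 16hr exposure; CellTiter-Fluor added, 1hr, fluorescence read.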

Assay [3] in a line: Caspase-3/7 induction in CHO-K1 cells by small molecules, qHTS assay (AID 1346980). Also: nearly all actives have a fitted effect of over 15% in size. Put shortly: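 Wild-type CHO-K1 cells exposed to compounds for 17hr at 37 C, 5% CO2. Caspase-3/7 activity then measured by Caspase-Glo 3/7 luminescence after 30min at room temperature.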
A general note: qHTS replaces the single test concentration by a dilution series.

The nature of assay [4]: Caspase-3/7 induction in HepG2 cells by small molecules, qHTS cell viability counter screen (AID 1346981). Also: series mostly up to about 92 µM; nearly all actives have a fitted effect of over 30% in size. Summed up: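 Steps: seed 2,000 HepG2 cells per well; incubate 5 hr at 37 C; pin-add compounds in DMSO; incubate 16 hr; add CellTiter-Fluor; after 1 hr at 37 C and 5% CO2, read fluorescence.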
In assay [5] the target is Nuclear receptor subfamily 1 group I member 2 (Homo sapiens) (UniProt O75469). Briefly: Human pregnane X receptor (PXR) small molecule agonists, qHTS assay (AID 1346982). Also: nearly all actives have a fitted effect of over 35% in size. Put shortly: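 Agonist mode qHTS: PXR-Luc HepG2 cells plated 5 hr before DMSO-dissolved compounds were pinned in, cultured 24 hr at 37 C, 5% CO2; ONE-Glo luminescence readout.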
In assay [6] the target is Acetylcholinesterase (Homo sapiens) (UniProt P22303). Briefly: Acetylcholinesterase (AChE) small molecule antagonists: colormetric cell-based qHTS assay (AID 1347395; calls by dose curve; also: nearly all actives have a fitted effect of over 30% in size). Summed up:
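SH-SY5Y cells; cpd 30 min 37 C; + DTNB/acetylthiocholine, 90 min 37 C; colorimetric thiocholine read; qHTS.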

For assay [7] the target is unchanged. Briefly: Acetylcholinesterase (AChE) small molecule antagonists: enzyme-based qHTS assay (AID 1347397; calls by dose curve; also: nearly all actives have a fitted effect of over 55% in size). The note with it: Potency: AChE enzyme activity inhibition. Put shortly:
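Recombinant human AChE (50 mU/mL) preincubated with compound 30 min at room temperature; acetylthiocholine plus DTNB then added, and thiocholine formation read colorimetrically after 10 min at room temperature. DMSO served as vehicle control.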

The target is the same in assay [8]. Briefly: Acetylcholinesterase (AChE) small molecule antagonists: fluorescence cell-based qHTS assay (AID 1347398; calls by dose curve; also: nearly all actives have a fitted effect of over 50% in size). Conditions: Potency: AChE activity. Put shortly: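 SH-SY5Y cells (2000/well), attached overnight, incubated with compound 30 min at 37 C. Acetylthiocholine plus Thiolite Green then added for 40 min at room temperature. Thiocholine fluorescence (Ex/Em 490/520 nm) reports cellular AChE activity.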

Assay [9] shares this target. Briefly: Acetylcholinesterase (AChE) small molecule antagonists: enzyme-based qHTS assay with human liver microsomes (AID 1347399; calls by dose curve; also: nearly all actives have a fitted effect of over 60% in size). The note with it: Potency: qHTS inhibition. Summed up:
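Recombinant human AChE (50 mU/mL in the enzyme mix) and human liver microsomes (0.25 mg/mL final) were preincubated with compound and NADPH (0.25 mg/mL final) for 30 min at 37 C. Acetylthiocholine/DTNB was then added; thiocholine was read colorimetrically after 10 min at room temperature.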

Assay [10] concerns the target Cytochrome P450 2D6 (Homo sapiens) (UniProt P10635). Briefly: Cytochrome P450 Family 2 Subfamily D Member 6 (CYP2D6) small molecule antagonists: luciferase reporter qHTS assay (AID 1671196). Also: nearly all actives have a fitted effect of over 50% in size. Also: potency is read from the fitted curve at half-maximal effect. Summed up: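 P450-Glo format: CYP2D6 converts a proluciferin substrate to luciferin in an NADPH-driven reaction lasting 1 h at room temperature. Light output, proportional to CYP2D6 activity, reflects interference by test chemicals.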
For orientation: In a reporter assay the amount or activity of a reporter protein is the signal.

Assay [11] addresses Cytochrome P450 2C19 (Homo sapiens) (UniProt P33261). Kind of assay: Cytochrome P450 Family 2 Subfamily C Member 19 (CYP2C19) small molecule antagonists: luciferase reporter qHTS assay (AID 1671197). Also: nearly all actives have a fitted effect of over 65% in size. Also: potency is read from the fitted curve at half-maximal effect. Summed up: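 Compounds were tested on CYP2C19 activity via proluciferin conversion to luciferin. The 37C, 1 h reaction followed NADPH addition; detection reagent stopped it.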
Assay [12] deals with Cytochrome P450 2C9 (Homo sapiens) (UniProt P11712). Briefly: Cytochrome P450 Family 2 Subfamily C Member 9 (CYP2C9) small molecule antagonists: luciferase reporter qHTS assay (AID 1671198). Also: nearly all actives have a fitted effect of over 50% in size. Also: potency is read from the fitted curve at half-maximal effect. Summed up:
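P450-Glo proluciferin substrate with CYP2C9 enzyme; 10 min RT preincubation, then NADPH regeneration 1 h at 37C; luciferin detection reagent 20 min RT, luminescence in relative luminescence units.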

Assay [13] has as its target Voltage-gated inwardly rectifying potassium channel KCNH2 (Homo sapiens) (UniProt Q12809). Briefly: Human Ether-a-go-go-Related Gene (hERG) channel small molecule antagonists: fluorescence cell-based qHTS assay (AID 1671200).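 Also: hERG-expressing U2OS cells given a thallium stimulus after FluxOR II dye loading; series mostly up to about 77 µM; nearly all actives have a fitted effect of over 50% in size.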 Put shortly:
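Read-out: thallium influx as a surrogate for potassium, tracked as fluorescence (480 nm ex/540 nm em) every second for 2 min after Stimulus Buffer addition in dye-loaded hERG-U2OS cells.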

Assay [14] concerns the target Cytochrome P450 3A4 (Homo sapiens) (UniProt P08684). Kind of assay: Cytochrome P450 Family 3 Subfamily A Member 4 (CYP3A4) small molecule antagonists: luciferase reporter qHTS assay (AID 1671201). Put shortly:
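Luminescent readout (RLU) proportional to CYP3A4 activity, from luciferin generated off a proluciferin substrate. Enzyme–substrate mix plus compound 10 min at room temp, NADPH regeneration 1 h, detection reagent 20 min.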

The target of assay [15] is Cytochrome P450 1A2 (Homo sapiens) (UniProt P05177). Kind of assay: Cytochrome P450 Family 1 Subfamily A Member 2 (CYP1A2) small molecule antagonists: luciferase reporter qHTS assay (AID 1671199). Also: nearly all actives have a fitted effect of over 50% in size. Also: potency is read from the fitted curve at half-maximal effect. Summed up:
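Inhibition of CYP1A2 conversion of proluciferin to luciferin, detected by luminescence. Reaction run 1 h at room temperature with NADPH regeneration after brief compound preincubation.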

Sequence of Cytochrome P450 2D6 (Homo sapiens) (P10635 whole entry, looked up): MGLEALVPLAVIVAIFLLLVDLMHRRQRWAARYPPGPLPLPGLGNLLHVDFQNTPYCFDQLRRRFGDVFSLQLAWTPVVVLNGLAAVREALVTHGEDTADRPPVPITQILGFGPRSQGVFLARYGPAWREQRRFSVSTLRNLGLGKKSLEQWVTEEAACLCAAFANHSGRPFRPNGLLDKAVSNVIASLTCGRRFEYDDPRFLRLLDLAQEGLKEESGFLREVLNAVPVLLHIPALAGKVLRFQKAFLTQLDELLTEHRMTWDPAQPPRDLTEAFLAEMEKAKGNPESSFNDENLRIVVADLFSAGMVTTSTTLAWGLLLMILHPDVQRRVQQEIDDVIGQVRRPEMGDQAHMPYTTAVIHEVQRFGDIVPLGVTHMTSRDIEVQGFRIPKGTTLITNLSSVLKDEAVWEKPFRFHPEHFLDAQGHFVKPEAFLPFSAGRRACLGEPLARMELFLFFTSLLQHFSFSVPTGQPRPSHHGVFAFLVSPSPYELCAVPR
Sequence of Voltage-gated inwardly rectifying potassium channel KCNH2 (Homo sapiens) (Q12809 whole entry, looked up): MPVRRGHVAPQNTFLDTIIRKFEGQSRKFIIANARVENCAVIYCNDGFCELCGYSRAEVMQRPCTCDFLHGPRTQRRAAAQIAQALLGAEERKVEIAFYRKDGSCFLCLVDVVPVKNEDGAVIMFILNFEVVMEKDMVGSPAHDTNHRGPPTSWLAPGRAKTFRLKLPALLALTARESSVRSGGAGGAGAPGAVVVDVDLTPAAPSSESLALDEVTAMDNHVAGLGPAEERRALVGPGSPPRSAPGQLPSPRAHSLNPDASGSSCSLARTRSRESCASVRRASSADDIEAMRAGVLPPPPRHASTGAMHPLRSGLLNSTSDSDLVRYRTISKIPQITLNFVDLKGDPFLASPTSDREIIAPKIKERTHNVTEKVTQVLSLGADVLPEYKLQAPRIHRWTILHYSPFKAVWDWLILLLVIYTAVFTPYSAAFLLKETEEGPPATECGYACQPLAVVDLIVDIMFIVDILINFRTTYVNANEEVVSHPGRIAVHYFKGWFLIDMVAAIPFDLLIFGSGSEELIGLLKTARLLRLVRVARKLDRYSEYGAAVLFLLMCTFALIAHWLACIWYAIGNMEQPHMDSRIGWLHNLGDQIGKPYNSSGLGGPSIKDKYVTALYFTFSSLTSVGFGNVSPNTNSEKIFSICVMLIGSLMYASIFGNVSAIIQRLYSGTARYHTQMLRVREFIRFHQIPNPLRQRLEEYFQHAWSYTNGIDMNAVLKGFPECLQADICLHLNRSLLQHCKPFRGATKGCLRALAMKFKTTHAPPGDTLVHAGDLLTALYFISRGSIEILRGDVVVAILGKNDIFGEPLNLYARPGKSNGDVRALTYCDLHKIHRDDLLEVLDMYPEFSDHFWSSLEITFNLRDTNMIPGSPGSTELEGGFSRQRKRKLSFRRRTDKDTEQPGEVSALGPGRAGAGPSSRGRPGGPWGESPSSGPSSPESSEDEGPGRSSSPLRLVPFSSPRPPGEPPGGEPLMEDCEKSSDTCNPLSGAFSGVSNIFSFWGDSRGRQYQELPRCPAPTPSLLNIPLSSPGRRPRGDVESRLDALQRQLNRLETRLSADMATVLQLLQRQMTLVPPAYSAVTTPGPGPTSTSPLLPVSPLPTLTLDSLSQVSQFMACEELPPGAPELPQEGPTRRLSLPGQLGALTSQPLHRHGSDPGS
Sequence of Nuclear receptor subfamily 1 group I member 2 (Homo sapiens) (O75469 whole entry, looked up): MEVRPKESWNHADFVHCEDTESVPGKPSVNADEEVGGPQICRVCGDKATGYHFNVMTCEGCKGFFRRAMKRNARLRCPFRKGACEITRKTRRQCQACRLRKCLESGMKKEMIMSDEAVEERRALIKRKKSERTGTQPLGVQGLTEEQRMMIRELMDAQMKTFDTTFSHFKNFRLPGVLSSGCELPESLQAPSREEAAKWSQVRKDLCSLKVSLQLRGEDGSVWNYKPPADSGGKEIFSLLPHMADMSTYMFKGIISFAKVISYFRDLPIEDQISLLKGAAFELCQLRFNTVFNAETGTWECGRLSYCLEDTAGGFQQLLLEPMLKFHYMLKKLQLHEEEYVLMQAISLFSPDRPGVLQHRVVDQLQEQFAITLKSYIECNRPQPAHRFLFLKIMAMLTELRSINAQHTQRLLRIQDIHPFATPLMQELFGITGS
Sequence of Cytochrome P450 3A4 (Homo sapiens) (P08684 whole entry, looked up): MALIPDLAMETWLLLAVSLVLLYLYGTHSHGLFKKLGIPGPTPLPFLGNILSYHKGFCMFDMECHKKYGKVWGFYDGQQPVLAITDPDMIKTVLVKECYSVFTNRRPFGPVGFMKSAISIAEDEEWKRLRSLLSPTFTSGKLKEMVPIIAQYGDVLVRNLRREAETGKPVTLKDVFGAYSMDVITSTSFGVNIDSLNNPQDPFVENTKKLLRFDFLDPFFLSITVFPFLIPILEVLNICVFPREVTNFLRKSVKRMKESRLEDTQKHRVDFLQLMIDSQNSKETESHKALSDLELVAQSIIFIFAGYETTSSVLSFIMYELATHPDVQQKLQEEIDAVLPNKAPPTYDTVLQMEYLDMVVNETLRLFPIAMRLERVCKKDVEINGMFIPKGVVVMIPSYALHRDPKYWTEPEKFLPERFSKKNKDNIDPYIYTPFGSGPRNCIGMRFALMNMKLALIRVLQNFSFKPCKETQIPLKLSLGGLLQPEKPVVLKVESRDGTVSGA
Sequence of Cytochrome P450 2C9 (Homo sapiens) (P11712 whole entry, looked up): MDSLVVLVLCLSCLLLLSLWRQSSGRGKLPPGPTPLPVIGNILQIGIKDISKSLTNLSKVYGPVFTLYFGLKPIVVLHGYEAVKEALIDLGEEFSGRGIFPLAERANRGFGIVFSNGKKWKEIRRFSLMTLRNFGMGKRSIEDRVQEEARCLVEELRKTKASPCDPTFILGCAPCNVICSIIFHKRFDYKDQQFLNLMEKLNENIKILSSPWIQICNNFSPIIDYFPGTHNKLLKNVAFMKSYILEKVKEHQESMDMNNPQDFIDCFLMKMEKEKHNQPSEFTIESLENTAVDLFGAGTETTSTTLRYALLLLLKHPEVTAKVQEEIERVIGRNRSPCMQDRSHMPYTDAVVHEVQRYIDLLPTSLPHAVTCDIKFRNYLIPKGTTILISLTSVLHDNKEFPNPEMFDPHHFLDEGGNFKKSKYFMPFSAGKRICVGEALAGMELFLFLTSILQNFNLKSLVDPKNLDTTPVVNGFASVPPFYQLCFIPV
Sequence of Acetylcholinesterase (Homo sapiens) (P22303 whole entry, looked up): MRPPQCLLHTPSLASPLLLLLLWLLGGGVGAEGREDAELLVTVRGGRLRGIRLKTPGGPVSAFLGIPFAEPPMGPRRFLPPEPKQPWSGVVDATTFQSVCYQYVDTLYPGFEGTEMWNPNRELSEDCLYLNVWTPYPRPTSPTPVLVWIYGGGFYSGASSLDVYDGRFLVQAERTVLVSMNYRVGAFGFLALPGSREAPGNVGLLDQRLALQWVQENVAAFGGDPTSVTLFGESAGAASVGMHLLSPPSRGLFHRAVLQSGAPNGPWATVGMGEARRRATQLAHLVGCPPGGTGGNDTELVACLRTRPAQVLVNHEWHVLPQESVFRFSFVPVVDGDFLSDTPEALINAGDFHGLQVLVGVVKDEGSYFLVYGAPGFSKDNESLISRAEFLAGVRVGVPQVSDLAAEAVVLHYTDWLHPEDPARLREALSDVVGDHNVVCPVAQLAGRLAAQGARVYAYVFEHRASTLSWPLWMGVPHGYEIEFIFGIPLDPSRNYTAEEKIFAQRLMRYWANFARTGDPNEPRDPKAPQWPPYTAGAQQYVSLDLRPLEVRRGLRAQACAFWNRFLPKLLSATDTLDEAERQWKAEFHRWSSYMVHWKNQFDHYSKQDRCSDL
Sequence of Cytochrome P450 2C19 (Homo sapiens) (P33261 whole entry, looked up): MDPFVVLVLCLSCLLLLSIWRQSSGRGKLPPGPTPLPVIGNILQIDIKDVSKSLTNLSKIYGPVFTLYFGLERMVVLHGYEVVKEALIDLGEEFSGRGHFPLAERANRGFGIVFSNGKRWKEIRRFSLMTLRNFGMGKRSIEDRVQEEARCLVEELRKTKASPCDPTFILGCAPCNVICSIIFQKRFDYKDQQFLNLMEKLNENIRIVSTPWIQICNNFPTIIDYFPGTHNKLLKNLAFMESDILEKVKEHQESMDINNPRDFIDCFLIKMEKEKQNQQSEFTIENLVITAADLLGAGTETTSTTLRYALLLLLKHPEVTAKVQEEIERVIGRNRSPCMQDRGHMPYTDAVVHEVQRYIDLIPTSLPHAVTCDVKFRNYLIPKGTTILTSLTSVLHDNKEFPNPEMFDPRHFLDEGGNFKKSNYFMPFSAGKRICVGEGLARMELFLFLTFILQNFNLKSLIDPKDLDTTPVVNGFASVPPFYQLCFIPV
Sequence of Cytochrome P450 1A2 (Homo sapiens) (P05177 whole entry, looked up): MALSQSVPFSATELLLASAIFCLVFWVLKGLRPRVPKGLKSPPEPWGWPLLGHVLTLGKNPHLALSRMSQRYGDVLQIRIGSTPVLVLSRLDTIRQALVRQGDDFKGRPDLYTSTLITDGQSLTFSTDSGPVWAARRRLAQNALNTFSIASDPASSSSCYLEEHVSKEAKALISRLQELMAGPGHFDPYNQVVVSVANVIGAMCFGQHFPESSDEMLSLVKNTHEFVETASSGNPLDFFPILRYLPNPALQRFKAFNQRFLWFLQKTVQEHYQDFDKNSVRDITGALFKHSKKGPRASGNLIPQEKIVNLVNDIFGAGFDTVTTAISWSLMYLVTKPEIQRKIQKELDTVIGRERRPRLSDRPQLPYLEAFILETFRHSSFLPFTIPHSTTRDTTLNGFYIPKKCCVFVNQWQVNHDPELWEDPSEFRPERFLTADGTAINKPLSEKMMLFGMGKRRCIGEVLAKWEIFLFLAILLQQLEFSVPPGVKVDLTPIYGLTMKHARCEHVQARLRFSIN

With `C=C(C#N)CCC#N`, the Potency result in assay [1], in assay [2], in assay [3], in assay [4], in [5] and in assay [6] was “inactive” in each case. In addition, the Potency entry in assay [7], in [8], in assay [9], in assay [10], in assay [11] and in assay [12] was “inactive” each time. Further, the Potency entry in [13] and in [14] was “inactive” each time.
As for `O=C(O)CC(Cl)C(=O)O` (configuration not stated), the Potency result in [1], in assay [2], in assay [3], in assay [4], in [5] and in [6] was “inactive” throughout. Besides, the Potency entry in assay [7], in assay [8], in assay [9], in [10], in assay [11] and in assay [12] was “inactive” throughout. In addition, the Potency entry in assay [15], in [13] and in assay [14] was “inactive” in each case.
`ClCc1cccc(Cl)c1`: the Potency entry in assay [1], in [2], in assay [3], in assay [4], in [5] and in assay [6] was “inactive” in each case. The Potency entry in assay [7], in assay [8], in [9], in [11], in assay [12] and in assay [15] was “inactive” each time. Further, the Potency result in [13] and in assay [14] was “inactive” in each case. The Potency in assay [10] is 27.5 µM (active).
As for `CC1Sc2c(C(=O)O)c(=O)c3cc(F)c(N4CCNCC4)cc3n21` (configuration not stated), the Potency entry in [1], in assay [2], in assay [3], in assay [4], in [5] and in assay [6] was “inactive” each time. Further, the Potency result in [7], in [8], in assay [9], in [10], in [11] and in assay [15] was “inactive” throughout. Besides, the Potency entry in [13] and in assay [14] was “inactive” each time.
Consider `COC(=O)C(Cl)C(=O)OC`, for which the Potency result in assay [1], in assay [2], in assay [3], in assay [4], in [5] and in assay [6] was “inactive” throughout. Also, the Potency result in assay [7], in assay [8], in [9], in assay [10], in [12] and in assay [15] was “inactive” throughout. Also, the Potency entry in assay [13] and in assay [14] was “inactive” in each case.
As for `CC(C)=CCOc1c2occc2cc2ccc(=O)oc12`, the Potency result in assay [1], in assay [2], in assay [3], in assay [4], in assay [5] and in [6] was “inactive” each time. Moreover, the Potency result in assay [7], in [8], in assay [9] and in assay [13] was “inactive” each time. The Potency was 4.9 µM (active) in assay [10], 4.36 µM (active) in [11], 0.617 µM (active) in assay [12] and 0.229 µM (active) in assay [15].
With `NC(=O)C(Cl)(Cl)Cl`, the Potency result in [1], in [2], in assay [3], in assay [4], in assay [5] and in [7] was “inactive” each time. Moreover, the Potency result in [8], in [9], in [10], in [11], in assay [12] and in assay [13] was “inactive” in each case. The Potency result in assay [14] was “inactive”.
As to `CCCCNP(N)(N)=S`, the Potency entry in assay [1], in [2], in assay [3], in assay [4], in assay [5] and in assay [6] was “inactive” in each case. Besides, the Potency result in assay [8], in assay [9], in [15], in assay [13] and in assay [14] was “inactive” throughout. In addition, the Potency is 50.2 µM (active) in [11] and 35.6 µM (active) in [12].

These data come from PubChem BioAssay (Tox21).
